Our source for the Potency, viability (% of control) and viability, % of control values is PubChem BioAssay (NCATS).

Experiment [1] is described as follows: Viability qHTS for spleen associated tyrosine kinase inhibitor (SYKi) naive MV4-11 cells (AID 1963823). Also: nearly all actives have a fitted effect of over 40% in size. In a few lines: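 In this viability screen, compounds acted on SYK inhibitor naive MV4-11 cells for three days (72 hr, 37 C). Remaining viable cells were measured by CellTiter-Glo luminescence following a 10 min room-temperature development.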
Experiment [2] can be described thus: Viability qHTS for spleen associated tyrosine kinase inhibitor (SYKi) drug resistant MV4-11 cells (AID 1963824). Also: nearly all actives have a fitted effect of over 35% in size. In a few lines: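 SYK-inhibitor-resistant MV4-11 AML cells were seeded at 500 per well onto compound and cultured 72 hours (37 °C, 5% CO2). CellTiter-Glo was then added, and after 10 min at room temperature, luminescence gave viability.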
(qHTS replaces the single test concentration by a dilution series.)

Records with an inconclusive call do not appear. Values without a mark were called inactive. Activity calls are given as the source filed them. Calls follow the shape of the dose curve; as a rule, active = well fitted cell-killing curve with a large enough effect; inconclusive = small, poorly fitted or top-dose-only effect, or effect the other way; inactive = no such curve, though single readings can be large or run the other way.
Potency is read from the fitted curve at half-maximal effect.

As to `COC1OC(O)C2(CCC3(O2)C(C)CC2OC(=O)C4(C)CCCC3(C)C24)C1O` (stereo unspecified), the Potency result in experiment [1] and in experiment [2] was “inactive” throughout.
Regarding `N#Cc1cnc2c(Cl)cc(NCc3cn(CCN4CCCCCC4)nn3)cc2c1Nc1ccc(F)c(Cl)c1`, the Potency in experiment [1] is 9.2 µM (active); in experiment [2] it was 13 µM (active).
For `[O-][n+]1cccc(-c2nc3c(Cl)cccc3cc2[C@@H](Nc2ncnc3cccnc23)C(F)(F)F)c1` the same measures were 4.17 µM (active) and 13.2 µM (active).
For `C=C1C(=O)OC2/C=C(\CO)CC/C=C(\C=O)CC(OC(=O)CC(C)C)C12` (stereo unspecified) the same measures were 2.27 µM (active) and 2.02 µM (active).
Turning to `CO[C@H]1/C=C/O[C@@]2(C)Oc3c(C)c(O)c4c(O)c(c(/C=N\N5CCN(C6CCCC6)CC5)c(O)c4c3C2=O)NC(=O)/C(C)=C\C=C\[C@H](C)[C@H](O)[C@@H](C)[C@@H](O)[C@@H](C)[C@H](OC(C)=O)[C@@H]1C`, the Potency is 18.6 µM (active) in experiment [1] and 11.8 µM (active) in experiment [2].
For `C[C@H](NC(c1cccc2[nH]c(=O)c(=O)[nH]c12)P(=O)(O)O)c1ccc(Br)cc1` (stereo partly specified) the same measures were “inactive” and 14.6 µM (active).
For `CCn1c(-c2nonc2N)nc2c(C#CCO)ncc(OCCCN)c21` the same measures were 0.58 µM (active) and 1.84 µM (active).
For `C=CC(=O)Nc1cc(-n2c(=O)ccc3cnc4ccc(-c5ccc(NS(C)(=O)=O)cc5)cc4c32)ccc1C`, the Potency is 1.16 µM (active) in experiment [1] and 1.3 µM (active) in experiment [2].
`C[C@@H]1O[C@@H](O[C@@H]2[C@@H](O)[C@H](O[C@@H]3[C@@H](O)[C@@H](O)[C@H](O[C@H]4[C@H](OC(=O)[C@]56CCC(C)(C)C[C@H]5C5=CCC7[C@@]8(C)C[C@H](O)[C@H](O[C@@H]9O[C@H](C(=O)O)[C@@H](O)[C@H](O)[C@H]9O)[C@@](C)(CO)C8[C@H](O)C[C@@]7(C)[C@]5(C)CC6)OC[C@H](O)[C@@H]4O)O[C@H]3C)OC[C@H]2O)[C@H](O)[C@H](O)[C@H]1O` (stereo partly specified): the viability (% of control) in experiment [1] was 78.4% [at 9.25 µM]. Further, the viability, % of control in experiment [2] was 89.9% [at 9.25 µM].
With `CC1(C)CCCC2(C)C1CC=C1C(=O)OC(O)C12O` (stereo unspecified), the Potency entry in experiment [1] and in experiment [2] was “inactive” each time.
As for `COc1c2c(c(C)c3c1C(=O)OC3)O[C@@]1(C)CCC3(C(C)(C)O)OC(=O)CC[C@]3(C)[C@H]1C2` (stereo partly specified), the Potency entry in experiment [1] and in experiment [2] was “inactive” throughout.
For `COc1ccc(C2=NC(c3ccc(Cl)cc3)C(c3ccc(Cl)cc3)N2C(=O)N2CCNC(=O)C2)c(OC(C)C)c1` (stereo unspecified), the values for the Potency in experiment [1] and in experiment [2] were 16.4 µM (active) and 18.4 µM (active), respectively.
For `C/C=C/C=C/[C@@H]1O[C@](O)([C@H](CC)C(=O)NC/C=C/C=C(\C)[C@@H](OC)[C@@H](C)C2OC(/C=C/C=C/C=C(\C)C(=O)c3c(O)cc[nH]c3=O)[C@H](O)[C@@H]2O)[C@H](O)[C@H](O)C1(C)C` (stereo partly specified) the same measures were “inactive” and 0.243 µM (active).
For `Cc1ccc(-c2c(-c3nn(C)c4ncnc(N5CC[C@H](N6CCCCC6)C5)c34)cnn2C)cc1` the same measures were “inactive” and “inactive”.
For `CC1(CO)CC2C(O)C(=O)C3(CO)CC3(C)C2C1` (stereo unspecified) the same measures were “inactive” and “inactive”.
As to `CC(C)(O)C1CCC2(C)C3C(O)C4C(C13)C42CO` (stereo unspecified), the Potency result in experiment [1] and in experiment [2] was “inactive” throughout.
For `CCOC(=O)CCC(=O)O[C@H]1[C@H](O[C@@H]2[C@@H](C)[C@H](O[C@H]3C[C@@](C)(OC)[C@@H](O)[C@H](C)O3)[C@@H](C)C(=O)O[C@H](CC)[C@@](C)(O)[C@H](O)[C@@H](C)C(=O)[C@H](C)CC2(C)O)O[C@H](C)C[C@@H]1N(C)C` (stereo partly specified), the Potency entry in experiment [1] and in experiment [2] was “inactive” throughout.
`CC(C)C[C@H](NC(=O)CNC(=O)OCc1ccccc1)C(=O)N[C@@H](Cc1ccccc1)C(=O)CCl`: the results for the Potency in experiment [1] and in experiment [2] were 18.4 µM (active) and 8.2 µM (active), respectively.
For `CCCc1[nH]nc2c1C(c1cc(Cl)cc(Cl)c1O)C(C#N)=C(N)O2` (stereo unspecified) the same measures were 16.4 µM (active) and 16.4 µM (active).
For `CC1=CC(=O)C[C@H]2[C@@H]1CC[C@@H](C)[C@]21CO[C@H](c2ccoc2)C1=O` the same measures were “inactive” and “inactive”.
For `COc1c(F)cccc1C(=O)N1C[C@@H](C)CC[C@H]1CNc1ccc(Br)cn1` the same measures were 9.2 µM (active) and 9.2 µM (active).
On to `CC(C)(O[C@@H]1O[C@H](CO)[C@@H](O)[C@H](O)[C@H]1O)C(OC(=O)/C=C\c1ccc(O)cc1)C(=O)OCc1ccc(O[C@@H]2O[C@H](CO)[C@@H](O)[C@H](O)[C@H]2O)cc1` (stereo partly specified), for which the Potency entry in experiment [1] and in experiment [2] was “inactive” in each case.
In the case of `CC(C)C1=CC2C(CC[C@]2(C)O)[C@](C)(O)CC1` (stereo partly specified), the Potency entry in experiment [1] and in experiment [2] was “inactive” each time.
As to `O=C(c1ccccc1)c1c(O)cc(O)cc1O[C@@H]1O[C@H](CO)[C@@H](O)[C@H](O)[C@H]1O`, the Potency result in experiment [1] and in experiment [2] was “inactive” in each case.
Consider `Nc1nc2c(nc(Sc3ccc(Cl)cc3)n2[C@@H]2O[C@@H]3COP(=O)(O)O[C@H]3[C@H]2O)c(=O)[nH]1`, for which the Potency result in experiment [1] and in experiment [2] was “inactive” each time.
As to `C=C1CC2C3(C)C(O)CC(=O)C(C)(C)C3C(OC(C)=O)C(OC(C)=O)C2(C)C2C(=O)OC(C)(C(=O)OC)C(=O)C12C` (stereo unspecified), the Potency entry in experiment [1] and in experiment [2] was “inactive” each time.
With `COc1cc(O)cc(OC2OC(CO)C(O)C(O)C2O)c1` (stereo unspecified), the Potency result in experiment [1] and in experiment [2] was “inactive” throughout.
In the case of `Nc1ccc(-n2nc(C(F)(F)F)cc2C(F)(F)F)cc1`, the Potency entry in experiment [1] and in experiment [2] was “inactive” throughout.
